Drawing on ChEMBL document CHEMBL4513146, “CO-ADD screening of Karazin Kharkiv National University (Ukraine) compounds”, this text covers Inhibition for five compounds.

Measured potencies and affinities stand elsewhere.

The subject of one assay is Klebsiella pneumoniae. As to conditions: Concentration 32 ug.mL-1;; ASSAY_TEST Inhibition of Bacterial Growth; detection method Absorption (OD600); MEDIA CAMHB; plate type 384well; NBS; CORNING #3640; time 18 hr.
The subject of another assay is Candida albicans. As to conditions: Concentration 32 ug.mL-1; ASSAY_TEST Inhibition of Fungal Growth; detection method Absorption (OD530).
In the next assay the test system is Cryptococcus neoformans. As to conditions: Concentration 32 ug.mL-1; ASSAY_TEST Inhibition of Fungal Growth; detection method Resazurin; Absorption (OD600-OD570); plate type 384well; NBS; CORNING #3640.

Take `CCOc1ccc(N(Cc2ccc(F)cc2)S(=O)(=O)c2ccc3nncn3c2)cc1`: the Inhibition in the assay on Klebsiella pneumoniae is given as 4.23%; in the assay with Candida albicans, 3.15%; with Cryptococcus neoformans, -3.72%.

For the compound `Cc1cc(NC(=O)Cn2nc3ccc(SC(C)(C)C)nn3c2=O)ccc1Br`, the Inhibition with Klebsiella pneumoniae is listed as 5.26%; in the assay on Candida albicans, 32.86%; in the assay on Cryptococcus neoformans, -21.27%.

With `Cc1cc2nn(CC(=O)Nc3ccc(Cl)cc3)c(=O)n2c(Nc2ccc(F)c(C)c2)n1`, the values for the Inhibition with Klebsiella pneumoniae, with Candida albicans and with Cryptococcus neoformans were 19.07%, 3.54% and -11.52%, respectively.

For `CCc1ccccc1NC(=O)Cn1nc2cc(C)nc(Nc3ccc(F)cc3)n2c1=O`, the Inhibition was 9.33% in the assay with Klebsiella pneumoniae, 29.91% in the assay with Candida albicans and -17.34% in the assay on Cryptococcus neoformans.

Take `CCCCOc1ccc(-c2cc3c4nnc(SCC(=O)Nc5c(C)cccc5CC)n4ccn3n2)cc1`: the Inhibition in the assay with Klebsiella pneumoniae is recorded as -16.94%; with Candida albicans it was -2.13%; in the assay with Cryptococcus neoformans, -12.87%.
